Whole data set: some 3,200 compounds, median “TSA(with NAD+) / Primary screening (TSA) / delta Tm (K)” near -0.04, cut for the highest 2% near 0.37. Only a selection was taken, and the highest values are over-represented in it overall.

Sequence of NAD-dependent deacetylase Sirtuin 1 (Q96EB6 2-747 limits assumed): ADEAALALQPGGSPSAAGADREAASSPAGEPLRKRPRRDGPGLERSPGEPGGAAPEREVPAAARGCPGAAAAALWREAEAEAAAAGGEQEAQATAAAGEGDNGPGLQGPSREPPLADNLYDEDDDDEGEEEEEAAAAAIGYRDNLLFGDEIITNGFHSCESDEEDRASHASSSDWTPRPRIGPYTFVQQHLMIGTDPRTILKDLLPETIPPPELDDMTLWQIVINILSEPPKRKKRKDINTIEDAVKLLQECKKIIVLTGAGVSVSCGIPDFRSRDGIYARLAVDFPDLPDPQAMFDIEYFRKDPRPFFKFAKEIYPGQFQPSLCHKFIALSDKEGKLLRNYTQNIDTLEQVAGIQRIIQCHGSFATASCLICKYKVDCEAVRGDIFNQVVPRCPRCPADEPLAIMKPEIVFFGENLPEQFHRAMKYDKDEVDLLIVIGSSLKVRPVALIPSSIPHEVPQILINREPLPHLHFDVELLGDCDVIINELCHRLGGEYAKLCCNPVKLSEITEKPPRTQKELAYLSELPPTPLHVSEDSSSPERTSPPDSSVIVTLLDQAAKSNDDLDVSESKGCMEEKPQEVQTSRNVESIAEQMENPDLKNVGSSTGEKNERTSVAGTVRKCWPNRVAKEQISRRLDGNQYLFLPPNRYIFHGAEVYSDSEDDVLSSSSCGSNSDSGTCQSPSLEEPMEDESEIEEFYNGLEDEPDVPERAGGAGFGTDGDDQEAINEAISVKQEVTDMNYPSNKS

The target in the assay is NAD-dependent deacetylase Sirtuin 1 (human, UniProt Q96EB6). Description: primary screen, delta tm. Particulars: 10 µM. The arrangement: single well (n = 1, as 'the same TSA'). On the procedure:
A total of 3,192 compounds extracted from the proposed lists were first screened by thermal shift assay (TSA), which determined a melting temperature shift (ΔTm) of Sirtuin 1 upon the addition of a test compound at a concentration of 10 µM (n = 1) with primary hit criteria of ΔTm > 0.45 K or ΔTm < −1.5 K. Primary hits (48 compounds) were retested in the same assay at three concentrations (5, 10, 20 µM, n = 4) for hit confirmation and for dose-dependency check. Secondary hits (41 compounds) were checked their selectivity for Sirtuin 1 based on counterscreening on unrelated protein targets (bovine carbonic anhydrase (CA) and recombinant SH2 domain of hABL1 kinase (ABL1)) at three different concentrations (5, 10, 20 µM, n = 4), which yielded 38 hit compounds, hereafter referred to as TSA hits. The TSA screening above was conducted in the absence of NAD+. As noted, the structure of Sirtuin 1 is different in the presence of NAD+ and substrate. The chemical profile of TSA hits found from the different conditions could be different. […] As a result, 39 TSA hits were found.
In the case of `COc1cc(/C=N/NC(=O)c2cc3c(s2)CCCC3)ccc1OCC(=O)Nc1ccc(C)cc1`, the “TSA(with NAD+) / Primary screening (TSA) / delta Tm (K)” value is recorded as 0.52 K. Turning to `CC1COCCN1c1ncnc2ccsc12` (stereo not shown), the “TSA(with NAD+) / Primary screening (TSA) / delta Tm (K)” value stood at 0.03 K. In the case of `CC(C)Cn1c(SCC(=O)Nc2sc3c(c2C(N)=O)CCC3)nnc1N1CCOCC1`, the “TSA(with NAD+) / Primary screening (TSA) / delta Tm (K)” value is -0.18 K. For `NC(=O)c1cccc(NC(=O)c2cc3c(s2)-c2ccccc2CC3)c1`, the “TSA(with NAD+) / Primary screening (TSA) / delta Tm (K)” value stood at 0.88 K.

Take `NC(=O)C1CCN(c2nc(-c3cccs3)nc3sc4c(c23)CCCC4)CC1`: the “TSA(with NAD+) / Primary screening (TSA) / delta Tm (K)” value was 2.33 K. As to `COc1ccccc1-c1noc(C(C)NC(=O)C(C)NC(C)=O)n1` (stereo not shown), the “TSA(with NAD+) / Primary screening (TSA) / delta Tm (K)” value is on record as -0.01 K.

`NC(=O)CC1CCN(C(=O)CCc2c[nH]c3ccccc23)CC1`: the “TSA(with NAD+) / Primary screening (TSA) / delta Tm (K)” value is -0.03 K. As for `Cc1sc2nc(-c3cccnc3)nc(N3CCC(C(N)=O)CC3)c2c1C`, the “TSA(with NAD+) / Primary screening (TSA) / delta Tm (K)” value was -0.01 K. Take `NC(=O)c1cc(NC(=O)CC(c2ccccc2)c2ccccc2)cc(C(N)=O)c1`: the “TSA(with NAD+) / Primary screening (TSA) / delta Tm (K)” value is recorded as -0.06 K. `COc1ccc(N(C)S(=O)(=O)c2cccc(C(=O)Nc3ccc(C)cc3)c2)cc1`: the “TSA(with NAD+) / Primary screening (TSA) / delta Tm (K)” value stood at 0.11 K. With `Nc1nc(COC(=O)c2cccc(NC(=O)c3cccs3)c2)nc(Nc2ccccc2)n1` the figure was 0.42 K; with `O=C(O)c1ccc2[nH]c(C(F)(F)F)nc2c1`, -0.14 K; with `O=C(Nc1cccc(S(=O)(=O)N2CCOCC2)c1)c1cn(-c2ccccc2)nc1-c1ccc(Cl)cc1`, 0.63 K.

As to `COc1ccc(-c2cc(NC(=O)Cc3n[nH]c(=O)c4ccccc34)ccc2OC(F)F)cc1`, the “TSA(with NAD+) / Primary screening (TSA) / delta Tm (K)” value is reported as 0.07 K. With `NCCCC(N)C(=O)O` (stereo not shown) the figure was -0.08 K.

Take `CCOc1cc(/C=N/NC(=O)c2cc3c(s2)CCCC3)ccc1OCC(=O)Nc1cccc(C(F)(F)F)c1`: the “TSA(with NAD+) / Primary screening (TSA) / delta Tm (K)” value is listed as 1.05 K.

As for `O=C(NC(=S)Nc1ccc(-c2nc3ccccc3[nH]2)cc1)C12CC3CC(CC(C3)C1)C2`, the “TSA(with NAD+) / Primary screening (TSA) / delta Tm (K)” value is listed as 0.43 K. In the case of `CCNC(=O)c1cccc(NC(=O)C2CCN(S(=O)(=O)c3cc(C(C)(C)C)ccc3C)CC2)c1`, the “TSA(with NAD+) / Primary screening (TSA) / delta Tm (K)” value is listed as 0.16 K. In the case of `O=C(CCC(=O)c1ccccc1)Nc1ccccc1Cc1ccccc1`, the “TSA(with NAD+) / Primary screening (TSA) / delta Tm (K)” value is recorded as -0.11 K.

As to `O=c1cc(CSc2ncc(C(F)(F)F)cc2Cl)nc2ccccn12`, the “TSA(with NAD+) / Primary screening (TSA) / delta Tm (K)” value is -0.23 K. On to `O=C(Nc1ccccc1Cc1ccccc1)c1ccc(CN2C(=O)CNC2=O)cc1`, for which the “TSA(with NAD+) / Primary screening (TSA) / delta Tm (K)” value was 0.05 K. With `COc1ccc(N(C)S(=O)(=O)c2cccc(C(=O)Nc3ccc(Cl)cc3)c2)cc1` the figure was 0.86 K; with `Nc1nc(-c2c(-c3ccccc3)[nH]c3ccccc23)cs1`, 0.16 K. Take `O=C(Nc1cccc(S(=O)(=O)N2CCOCC2)c1)C(c1ccccc1)c1ccccc1`: the “TSA(with NAD+) / Primary screening (TSA) / delta Tm (K)” value is 0.16 K. With `COC(=O)C[C@H](N)C(=O)O` the figure was 0.02 K; with `COc1ccc(N(C)S(=O)(=O)c2cccc(C(=O)Nc3cccc4ccccc34)c2)cc1`, -0.09 K. Next, `Cc1ccc(N(C)S(=O)(=O)c2cccc(C(=O)Nc3cc(F)ccc3C)c2)cc1`: -0.01 K.

As to `Cc1nc(-c2ccc(CCNC(=O)c3ccc(NC(N)=O)cc3)s2)cs1`, the “TSA(with NAD+) / Primary screening (TSA) / delta Tm (K)” value is recorded as 0.08 K.

With `O=C(CC12CC3CC(CC(C3)C1)C2)NCC(=O)Nc1ccc(Sc2nc3ccccc3[nH]2)cc1`, the “TSA(with NAD+) / Primary screening (TSA) / delta Tm (K)” value is 0.23 K. Regarding `Cc1sc2ncnc(N3CCC(C(=O)N4CCC(C(N)=O)CC4)CC3)c2c1C`, the “TSA(with NAD+) / Primary screening (TSA) / delta Tm (K)” value was determined as -0.03 K.

Turning to `COc1ccc(N(C)S(=O)(=O)c2cccc(C(=O)Nc3ccc4c(C)cc(=O)oc4c3)c2)cc1`, the “TSA(with NAD+) / Primary screening (TSA) / delta Tm (K)” value is listed as -0.09 K. With `CN(c1ccccc1)S(=O)(=O)c1cccc(C(=O)Nc2ccccc2-c2nc3ccccc3[nH]2)c1` the figure was 0.38 K. For `Cc1ccc(-c2nn(-c3ccccc3)cc2C(=O)Nc2cccc(S(=O)(=O)N3CCOCC3)c2)cc1`, the “TSA(with NAD+) / Primary screening (TSA) / delta Tm (K)” value was found to be 0.26 K. As for `CC(OC(=O)c1cc2c(s1)CCCC2)C(=O)Nc1ccc(C(N)=O)cc1` (stereo not shown), the “TSA(with NAD+) / Primary screening (TSA) / delta Tm (K)” value is 0.01 K. Turning to `CCc1c(C)c(C#N)c2nc3ccccc3n2c1S`, the “TSA(with NAD+) / Primary screening (TSA) / delta Tm (K)” value is 0.46 K.

As to `O=C(Nc1cnc2ccccc2c1)C(=O)N1CCC(Oc2ccccc2)CC1`, the “TSA(with NAD+) / Primary screening (TSA) / delta Tm (K)” value is reported as 0.06 K.

As for `CCCn1c(NC(=O)c2ccc3c(c2)CCC(=O)N3)nc2ccccc21`, the “TSA(with NAD+) / Primary screening (TSA) / delta Tm (K)” value was 0.15 K. In the case of `NC(=O)c1csc(C(=O)NCCc2cc(F)cc3c2OCOC3)c1`, the “TSA(with NAD+) / Primary screening (TSA) / delta Tm (K)” value came out at -0.03 K.

In the case of `NC(=O)C1CCN(c2ncnc3sc4c(c23)CCCC4)CC1`, the “TSA(with NAD+) / Primary screening (TSA) / delta Tm (K)” value is on record as 0.32 K.

Take `O=C1/C(=C/c2ccccc2)Oc2cc(O)ccc21`: the “TSA(with NAD+) / Primary screening (TSA) / delta Tm (K)” value was -0.06 K. Turning to `O=C(O)c1ccc2[nH]c(S)nc2c1`, the “TSA(with NAD+) / Primary screening (TSA) / delta Tm (K)” value turned out to be -0.13 K. As to `COc1ccc(NC(=O)c2cccc(S(=O)(=O)N(C)c3ccc(OC)cc3)c2)cc1`, the “TSA(with NAD+) / Primary screening (TSA) / delta Tm (K)” value was -0.02 K.

Take `CN(c1ccccc1)S(=O)(=O)c1ccc(C(=O)Nc2cccc(S(=O)(=O)N3CCOCC3)c2)cc1`: the “TSA(with NAD+) / Primary screening (TSA) / delta Tm (K)” value was found to be -0.01 K.

The values above are taken from publication PMC6925144, “A prospective compound screening contest identified broader inhibitors for Sirtuin 1” (Scientific Reports, 2019).
